We go through 1 sequence from publication PMC7862700, “An all-to-all approach to the identification of sequence-specific readers for epigenetic DNA modifications on cytosine”.

What all share (experiment): DAPPL (digital affinity profiling via proximity ligation, sequencing); 10 mM Tris-HCl pH 7.5, 50 mM NaCl, 1 mM DTT, 4% glycerol, room temperature, 30 min; GST-TFs on glutathione beads, 16-mer random dsDNA library, 0.1% formaldehyde crosslink after washing; high values mean tight binding
Assay [1] concerns the target T1, FLI1 (Homo sapiens, UniProt Q01543 1-452).
T1 sequence: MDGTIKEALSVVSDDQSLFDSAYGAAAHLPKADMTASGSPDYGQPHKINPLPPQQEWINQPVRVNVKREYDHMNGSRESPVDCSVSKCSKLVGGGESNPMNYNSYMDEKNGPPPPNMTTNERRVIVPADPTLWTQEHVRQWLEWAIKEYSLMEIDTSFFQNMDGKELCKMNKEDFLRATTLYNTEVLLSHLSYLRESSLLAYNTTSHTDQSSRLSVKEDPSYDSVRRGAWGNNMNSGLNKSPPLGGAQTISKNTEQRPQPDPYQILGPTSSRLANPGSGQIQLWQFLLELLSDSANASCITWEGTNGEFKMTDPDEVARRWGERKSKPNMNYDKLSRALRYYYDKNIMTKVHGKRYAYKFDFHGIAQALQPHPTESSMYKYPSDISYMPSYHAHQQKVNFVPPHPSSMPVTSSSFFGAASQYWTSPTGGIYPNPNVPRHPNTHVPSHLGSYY
The conditions noted are these: protein: recombinant; tags: N-terminal GST; dsDNA, one strand shown. Summed up:
(§1)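 In yeast, human transcription factors were expressed with a GST fusion, then pulled down on glutathione beads and given DNA barcodes. Pooled with a tag-only sample, they were exposed to 200 nmole of a 16-mer random double-stranded DNA library (Tris/NaCl/DTT/glycerol buffer, room temperature, 30 min), washed, crosslinked with 0.1% formaldehyde, proximity-ligated using BsaI/T4 ligase for 1 h at 37 °C, PCR-amplified and read on an Illumina NextSeq500. Each hexamer's frequency of reads for a factor, divided by the matching frequency for the tag-only sample, gives the binding signal.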

The target in assay [2] is T2, ELK1 (Homo sapiens, UniProt P19419 1-428).
T2 sequence: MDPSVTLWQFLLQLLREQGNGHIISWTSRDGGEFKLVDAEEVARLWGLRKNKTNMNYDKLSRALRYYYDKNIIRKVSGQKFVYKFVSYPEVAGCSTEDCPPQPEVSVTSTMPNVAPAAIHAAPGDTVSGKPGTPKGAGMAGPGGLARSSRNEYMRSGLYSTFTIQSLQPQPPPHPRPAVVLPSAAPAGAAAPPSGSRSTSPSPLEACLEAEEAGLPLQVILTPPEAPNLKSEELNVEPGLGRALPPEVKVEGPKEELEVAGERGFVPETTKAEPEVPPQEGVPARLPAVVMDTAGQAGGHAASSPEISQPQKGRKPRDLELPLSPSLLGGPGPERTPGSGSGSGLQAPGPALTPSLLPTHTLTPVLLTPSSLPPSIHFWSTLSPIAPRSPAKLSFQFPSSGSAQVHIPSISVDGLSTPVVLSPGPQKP
To be noted: protein: recombinant; tags: N-terminal GST; dsDNA, one strand shown. Summed up: as §1

Assay [3] has as its target T3, GABPA (Homo sapiens, UniProt Q06546 1-454).
T3 sequence: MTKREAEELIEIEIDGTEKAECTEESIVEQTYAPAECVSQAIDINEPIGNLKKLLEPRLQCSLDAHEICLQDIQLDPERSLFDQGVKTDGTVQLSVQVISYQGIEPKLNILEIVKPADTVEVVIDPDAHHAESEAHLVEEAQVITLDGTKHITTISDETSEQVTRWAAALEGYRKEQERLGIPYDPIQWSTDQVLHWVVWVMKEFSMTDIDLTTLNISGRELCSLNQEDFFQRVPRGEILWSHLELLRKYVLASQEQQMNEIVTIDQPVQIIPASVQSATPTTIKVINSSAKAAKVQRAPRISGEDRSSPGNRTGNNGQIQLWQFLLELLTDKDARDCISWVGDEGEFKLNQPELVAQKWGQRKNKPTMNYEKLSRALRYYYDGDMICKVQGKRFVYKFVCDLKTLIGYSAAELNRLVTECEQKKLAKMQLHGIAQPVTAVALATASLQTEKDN
The conditions noted are these: protein: recombinant; tags: N-terminal GST; dsDNA, one strand shown. Put shortly:
as §1

Assay [4] has as its target T4, ERG (Homo sapiens, UniProt P11308 1-479).
T4 sequence: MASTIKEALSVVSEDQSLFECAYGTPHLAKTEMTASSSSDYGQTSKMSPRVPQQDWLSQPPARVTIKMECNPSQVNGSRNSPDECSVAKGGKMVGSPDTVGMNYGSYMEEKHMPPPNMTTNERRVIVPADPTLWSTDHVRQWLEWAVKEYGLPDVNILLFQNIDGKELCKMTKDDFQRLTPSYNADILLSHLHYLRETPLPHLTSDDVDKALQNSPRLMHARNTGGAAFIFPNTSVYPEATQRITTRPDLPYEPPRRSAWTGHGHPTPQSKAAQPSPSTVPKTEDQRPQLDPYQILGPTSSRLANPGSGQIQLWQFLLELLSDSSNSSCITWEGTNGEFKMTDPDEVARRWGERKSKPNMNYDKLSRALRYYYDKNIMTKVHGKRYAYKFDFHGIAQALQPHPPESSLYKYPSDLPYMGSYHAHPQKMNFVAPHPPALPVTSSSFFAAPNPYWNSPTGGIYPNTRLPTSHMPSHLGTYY
To be noted: protein: recombinant; tags: N-terminal GST; dsDNA, one strand shown. Summed up: as §1

Assay [5] has as its target ELF1 (Homo sapiens, UniProt P32519 1-619). The conditions noted are these: protein: recombinant; tags: N-terminal GST; dsDNA, one strand shown. Put shortly: as §1
The target of assay [6] is T5, EHF (Homo sapiens, UniProt Q9NZC4 1-300).
T5 sequence: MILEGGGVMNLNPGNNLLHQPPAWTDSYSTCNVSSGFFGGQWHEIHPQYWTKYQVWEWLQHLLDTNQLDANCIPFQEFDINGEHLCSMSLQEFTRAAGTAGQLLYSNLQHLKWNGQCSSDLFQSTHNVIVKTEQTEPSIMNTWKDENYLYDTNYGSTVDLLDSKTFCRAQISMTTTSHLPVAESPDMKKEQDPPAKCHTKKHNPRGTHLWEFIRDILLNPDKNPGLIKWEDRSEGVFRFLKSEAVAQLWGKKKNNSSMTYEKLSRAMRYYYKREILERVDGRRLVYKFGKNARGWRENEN
The conditions noted are these: protein: recombinant; tags: N-terminal GST; dsDNA, one strand shown. Summed up:
as §1

Assay [7] addresses SPI1 (Homo sapiens, UniProt P17947 1-270). The conditions noted are these: protein: recombinant; tags: N-terminal GST; dsDNA, one strand shown. Summed up:
as §1

Assay [8] has as its target SPIB (Homo sapiens, UniProt Q01892 1-262). To be noted: protein: recombinant; tags: N-terminal GST; dsDNA, one strand shown. Summed up:
as §1

The target in assay [9] is T6, FEV (Homo sapiens, UniProt Q99581 1-238).
T6 sequence: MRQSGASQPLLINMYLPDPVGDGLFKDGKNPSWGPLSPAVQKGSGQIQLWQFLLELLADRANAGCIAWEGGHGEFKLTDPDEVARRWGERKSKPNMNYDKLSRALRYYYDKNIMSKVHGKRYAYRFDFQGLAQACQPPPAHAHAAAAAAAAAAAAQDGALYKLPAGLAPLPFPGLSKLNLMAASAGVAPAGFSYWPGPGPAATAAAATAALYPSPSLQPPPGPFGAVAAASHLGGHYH
To be noted: protein: recombinant; tags: N-terminal GST; dsDNA, one strand shown. Summed up:
as §1

Assay [10] concerns the target ETV5 (Homo sapiens, UniProt P41161 1-510). To be noted: protein: recombinant; tags: N-terminal GST; dsDNA, one strand shown. Put shortly:
as §1

Assay [11] deals with HSF1 (Homo sapiens, UniProt Q00613 1-529). To be noted: protein: recombinant; tags: N-terminal GST; chain copies: 3; dsDNA, one strand shown. Summed up:
as §1

The target of assay [12] is T7, SPIC (Homo sapiens, UniProt Q8N5J4 1-248).
T7 sequence: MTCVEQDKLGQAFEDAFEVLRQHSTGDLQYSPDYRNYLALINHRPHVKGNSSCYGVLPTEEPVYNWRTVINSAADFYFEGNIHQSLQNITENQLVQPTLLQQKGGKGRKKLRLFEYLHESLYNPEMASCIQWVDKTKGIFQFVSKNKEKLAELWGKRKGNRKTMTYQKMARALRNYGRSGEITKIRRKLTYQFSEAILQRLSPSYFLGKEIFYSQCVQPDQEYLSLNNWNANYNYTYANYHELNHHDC
To be noted: protein: recombinant; tags: N-terminal GST; dsDNA, one strand shown. Summed up: as §1

Assay [13] deals with ELF4 (Homo sapiens, UniProt Q99607 1-663). To be noted: protein: recombinant; tags: N-terminal GST; dsDNA, one strand shown. Put shortly:
as §1

Assay [14] has as its target T8, ELK4 (Homo sapiens, UniProt P28324-2 1-405).
T8 sequence: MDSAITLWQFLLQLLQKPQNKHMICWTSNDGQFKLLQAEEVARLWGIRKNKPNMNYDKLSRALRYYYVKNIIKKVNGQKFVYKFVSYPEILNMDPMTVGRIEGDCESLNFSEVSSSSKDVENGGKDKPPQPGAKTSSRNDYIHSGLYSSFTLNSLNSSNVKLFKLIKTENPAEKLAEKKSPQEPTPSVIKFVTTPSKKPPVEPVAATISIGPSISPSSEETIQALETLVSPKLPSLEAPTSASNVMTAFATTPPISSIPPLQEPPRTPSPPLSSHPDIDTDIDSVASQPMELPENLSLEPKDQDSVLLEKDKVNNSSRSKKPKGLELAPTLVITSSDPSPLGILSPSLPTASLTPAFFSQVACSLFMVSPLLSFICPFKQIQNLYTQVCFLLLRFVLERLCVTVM
The conditions noted are these: protein: recombinant; tags: N-terminal GST; dsDNA, one strand shown. Summed up:
as §1

For assay [15], the target named is T9, ETV2 (Homo sapiens, UniProt O00321 1-342).
T9 sequence: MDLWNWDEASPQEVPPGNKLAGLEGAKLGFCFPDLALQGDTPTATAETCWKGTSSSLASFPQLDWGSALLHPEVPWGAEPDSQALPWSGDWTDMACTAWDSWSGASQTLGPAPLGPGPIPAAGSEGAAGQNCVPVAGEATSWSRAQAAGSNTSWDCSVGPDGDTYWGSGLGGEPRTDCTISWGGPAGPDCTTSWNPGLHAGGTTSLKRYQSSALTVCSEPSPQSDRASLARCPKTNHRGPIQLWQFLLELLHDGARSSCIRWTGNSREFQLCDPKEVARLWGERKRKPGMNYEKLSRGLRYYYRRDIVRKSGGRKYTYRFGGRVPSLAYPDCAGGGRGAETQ
To be noted: protein: recombinant; tags: N-terminal GST; dsDNA, one strand shown. Put shortly:
as §1

In assay [16] the target is T10, ELF3 (Homo sapiens, UniProt P78545 1-371).
T10 sequence: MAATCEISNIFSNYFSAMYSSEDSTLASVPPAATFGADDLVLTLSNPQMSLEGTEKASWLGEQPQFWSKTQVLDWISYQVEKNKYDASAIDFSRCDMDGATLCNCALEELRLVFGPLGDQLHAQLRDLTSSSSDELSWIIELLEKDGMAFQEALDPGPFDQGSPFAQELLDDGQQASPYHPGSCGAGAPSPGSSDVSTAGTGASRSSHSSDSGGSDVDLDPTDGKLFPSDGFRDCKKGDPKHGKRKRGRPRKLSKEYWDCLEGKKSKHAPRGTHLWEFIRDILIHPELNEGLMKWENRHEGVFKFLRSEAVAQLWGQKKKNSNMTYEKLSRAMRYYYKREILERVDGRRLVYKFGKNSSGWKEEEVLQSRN
To be noted: protein: recombinant; tags: N-terminal GST; dsDNA, one strand shown. Put shortly: as §1

The target in assay [17] is CRX (Homo sapiens, UniProt O43186 1-299). The conditions noted are these: protein: recombinant; tags: N-terminal GST; dsDNA, one strand shown. Summed up: as §1
Chain of CRX (O43186 whole entry): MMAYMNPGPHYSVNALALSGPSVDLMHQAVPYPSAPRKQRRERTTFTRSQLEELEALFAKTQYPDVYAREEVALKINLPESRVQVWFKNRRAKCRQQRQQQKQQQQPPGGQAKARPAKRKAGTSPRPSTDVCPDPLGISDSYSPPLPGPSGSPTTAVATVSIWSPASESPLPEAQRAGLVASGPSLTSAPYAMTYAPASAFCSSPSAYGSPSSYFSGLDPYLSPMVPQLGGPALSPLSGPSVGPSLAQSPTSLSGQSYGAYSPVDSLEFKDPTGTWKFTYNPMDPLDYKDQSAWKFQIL
For assay [18], the target named is ETV1 (Homo sapiens, UniProt P50549 1-477). To be noted: protein: recombinant; tags: N-terminal GST; dsDNA, one strand shown. Summed up: as §1
Chain of ETV1 (P50549 whole entry): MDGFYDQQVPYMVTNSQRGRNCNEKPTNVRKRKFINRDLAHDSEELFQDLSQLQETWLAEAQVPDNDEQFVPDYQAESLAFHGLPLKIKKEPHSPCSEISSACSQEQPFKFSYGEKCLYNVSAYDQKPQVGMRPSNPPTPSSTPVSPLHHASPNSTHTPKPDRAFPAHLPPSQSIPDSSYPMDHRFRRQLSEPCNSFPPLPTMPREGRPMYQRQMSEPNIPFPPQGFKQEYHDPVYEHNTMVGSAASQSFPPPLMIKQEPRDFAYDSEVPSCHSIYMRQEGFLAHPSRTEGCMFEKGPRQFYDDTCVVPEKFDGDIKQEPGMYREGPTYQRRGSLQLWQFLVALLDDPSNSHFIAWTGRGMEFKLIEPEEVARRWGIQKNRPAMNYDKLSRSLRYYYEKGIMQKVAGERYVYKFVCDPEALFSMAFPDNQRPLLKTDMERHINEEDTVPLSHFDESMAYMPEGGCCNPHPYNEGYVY

Chain of ELF4 (Q99607 whole entry): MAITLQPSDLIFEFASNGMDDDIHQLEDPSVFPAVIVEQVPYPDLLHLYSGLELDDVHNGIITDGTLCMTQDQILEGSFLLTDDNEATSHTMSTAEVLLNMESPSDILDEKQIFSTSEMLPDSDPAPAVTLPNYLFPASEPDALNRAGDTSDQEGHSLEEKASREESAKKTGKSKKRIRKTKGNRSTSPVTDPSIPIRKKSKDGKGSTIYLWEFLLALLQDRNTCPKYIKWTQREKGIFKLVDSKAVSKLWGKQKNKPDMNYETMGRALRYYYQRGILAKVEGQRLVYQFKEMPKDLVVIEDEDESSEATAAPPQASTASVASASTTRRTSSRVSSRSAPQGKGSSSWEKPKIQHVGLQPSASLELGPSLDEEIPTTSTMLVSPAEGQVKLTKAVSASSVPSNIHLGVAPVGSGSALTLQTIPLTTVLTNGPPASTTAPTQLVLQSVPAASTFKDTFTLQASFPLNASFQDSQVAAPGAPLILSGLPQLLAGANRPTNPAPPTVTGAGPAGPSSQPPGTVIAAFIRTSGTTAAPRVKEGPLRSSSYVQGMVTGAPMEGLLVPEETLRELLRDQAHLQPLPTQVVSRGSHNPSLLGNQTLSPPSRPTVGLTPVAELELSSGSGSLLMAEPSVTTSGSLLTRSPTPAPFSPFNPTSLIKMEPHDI
Chain of ETV5 (P41161 whole entry): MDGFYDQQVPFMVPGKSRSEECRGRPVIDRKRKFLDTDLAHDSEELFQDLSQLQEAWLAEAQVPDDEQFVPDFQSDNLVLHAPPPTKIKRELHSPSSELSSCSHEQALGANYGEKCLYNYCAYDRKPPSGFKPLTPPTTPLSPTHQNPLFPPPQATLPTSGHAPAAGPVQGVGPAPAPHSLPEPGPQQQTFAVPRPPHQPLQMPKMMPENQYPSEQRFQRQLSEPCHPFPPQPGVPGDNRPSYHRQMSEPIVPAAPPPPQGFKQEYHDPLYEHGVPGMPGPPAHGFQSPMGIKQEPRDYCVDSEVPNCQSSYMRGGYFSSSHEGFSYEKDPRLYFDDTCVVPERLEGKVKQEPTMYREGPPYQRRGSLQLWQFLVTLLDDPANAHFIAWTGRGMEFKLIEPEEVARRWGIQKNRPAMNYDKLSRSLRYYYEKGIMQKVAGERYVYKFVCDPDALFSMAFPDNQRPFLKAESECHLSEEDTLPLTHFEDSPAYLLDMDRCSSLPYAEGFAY
Chain of SPIB (Q01892 whole entry): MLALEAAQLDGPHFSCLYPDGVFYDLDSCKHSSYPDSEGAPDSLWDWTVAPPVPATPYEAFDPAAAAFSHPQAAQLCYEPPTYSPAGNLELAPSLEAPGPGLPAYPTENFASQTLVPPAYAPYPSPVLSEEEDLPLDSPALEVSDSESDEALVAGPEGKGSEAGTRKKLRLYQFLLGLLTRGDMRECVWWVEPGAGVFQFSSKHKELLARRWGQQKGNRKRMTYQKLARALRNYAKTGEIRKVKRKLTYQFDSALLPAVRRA
Chain of HSF1 (Q00613 whole entry): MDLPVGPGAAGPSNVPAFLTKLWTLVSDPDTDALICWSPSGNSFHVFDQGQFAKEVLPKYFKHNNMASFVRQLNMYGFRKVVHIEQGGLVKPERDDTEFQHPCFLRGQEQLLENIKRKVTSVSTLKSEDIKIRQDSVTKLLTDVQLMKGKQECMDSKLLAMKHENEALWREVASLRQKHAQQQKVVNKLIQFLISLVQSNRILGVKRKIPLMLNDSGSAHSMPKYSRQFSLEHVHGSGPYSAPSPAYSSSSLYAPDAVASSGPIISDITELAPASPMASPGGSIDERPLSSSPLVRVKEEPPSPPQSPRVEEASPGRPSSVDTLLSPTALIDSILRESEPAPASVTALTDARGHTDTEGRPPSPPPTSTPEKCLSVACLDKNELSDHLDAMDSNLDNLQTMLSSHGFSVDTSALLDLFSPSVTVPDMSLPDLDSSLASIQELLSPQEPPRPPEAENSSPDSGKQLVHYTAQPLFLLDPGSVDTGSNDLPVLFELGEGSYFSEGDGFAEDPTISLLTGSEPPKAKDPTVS
Chain of ELF1 (P32519 whole entry): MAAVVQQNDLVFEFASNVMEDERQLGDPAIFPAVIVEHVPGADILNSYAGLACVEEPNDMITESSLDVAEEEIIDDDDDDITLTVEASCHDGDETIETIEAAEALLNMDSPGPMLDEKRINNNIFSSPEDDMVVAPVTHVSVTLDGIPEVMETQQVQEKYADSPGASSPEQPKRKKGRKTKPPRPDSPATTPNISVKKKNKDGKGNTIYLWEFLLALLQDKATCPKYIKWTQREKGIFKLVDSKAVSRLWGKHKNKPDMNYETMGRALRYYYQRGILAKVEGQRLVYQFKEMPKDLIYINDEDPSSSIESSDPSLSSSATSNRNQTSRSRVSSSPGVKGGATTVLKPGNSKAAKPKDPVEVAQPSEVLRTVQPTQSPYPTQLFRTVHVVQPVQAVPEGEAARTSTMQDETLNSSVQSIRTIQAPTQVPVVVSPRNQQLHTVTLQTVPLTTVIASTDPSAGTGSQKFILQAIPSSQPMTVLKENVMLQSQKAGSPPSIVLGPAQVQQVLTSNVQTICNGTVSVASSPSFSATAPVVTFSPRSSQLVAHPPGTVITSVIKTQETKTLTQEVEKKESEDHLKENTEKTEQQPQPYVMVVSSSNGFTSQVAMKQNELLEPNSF

For the sequence TCTGTG, the binding signal in [1] is 1.17 fold enrichment (6-mer frequency, TF over GST control); in assay [2], 1.14 fold enrichment (6-mer frequency, TF over GST control); in [3], 1.18 fold enrichment (6-mer frequency, TF over GST control); in [4], 1.07 fold enrichment (6-mer frequency, TF over GST control); in [5] it was 1.12 fold enrichment (6-mer frequency, TF over GST control); in assay [6], 1.13 fold enrichment (6-mer frequency, TF over GST control). Further, the binding signal is 1.14 fold enrichment (6-mer frequency, TF over GST control) in [7]; 1.14 fold enrichment (6-mer frequency, TF over GST control) in assay [8]; 1.07 fold enrichment (6-mer frequency, TF over GST control) in assay [9]; 1.08 fold enrichment (6-mer frequency, TF over GST control) in [10]; 1.05 fold enrichment (6-mer frequency, TF over GST control) in [11]; 1.34 fold enrichment (6-mer frequency, TF over GST control) in assay [12]. Moreover, the binding signal in [13] is 1.2 fold enrichment (6-mer frequency, TF over GST control); in assay [14], 1.21 fold enrichment (6-mer frequency, TF over GST control); in [15], 1.1 fold enrichment (6-mer frequency, TF over GST control); in [16], 1.07 fold enrichment (6-mer frequency, TF over GST control); in assay [17] it was 1.09 fold enrichment (6-mer frequency, TF over GST control); in [18], 1.16 fold enrichment (6-mer frequency, TF over GST control).
